Most compounds without a hit are left out; they make up all but 9% or so of the library.
ALDH1A1 block = ALDH1A1 (human) enzyme inhibition; AID 1030; Potency, µM (top dose mostly 75.3 µM), inactives show at the highest dose activity, negative = inhibition, hits mostly inhibitors; hit rate 7.3% among 220,000; P00352; Purified ALDH1A1, NADH fluorescence, propionaldehyde substrate; active = well fitted inhibition curve with a large enough effect, not every such curve was filed as active; inconclusive = small, poorly fitted or top-dose-only effect, or another doubt; inactive = no such curve, though single readings can be large or run the other way;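 note: plate controls were no enzyme wells and a reference inhibitor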
Target sequence (P00352 whole entry, looked up): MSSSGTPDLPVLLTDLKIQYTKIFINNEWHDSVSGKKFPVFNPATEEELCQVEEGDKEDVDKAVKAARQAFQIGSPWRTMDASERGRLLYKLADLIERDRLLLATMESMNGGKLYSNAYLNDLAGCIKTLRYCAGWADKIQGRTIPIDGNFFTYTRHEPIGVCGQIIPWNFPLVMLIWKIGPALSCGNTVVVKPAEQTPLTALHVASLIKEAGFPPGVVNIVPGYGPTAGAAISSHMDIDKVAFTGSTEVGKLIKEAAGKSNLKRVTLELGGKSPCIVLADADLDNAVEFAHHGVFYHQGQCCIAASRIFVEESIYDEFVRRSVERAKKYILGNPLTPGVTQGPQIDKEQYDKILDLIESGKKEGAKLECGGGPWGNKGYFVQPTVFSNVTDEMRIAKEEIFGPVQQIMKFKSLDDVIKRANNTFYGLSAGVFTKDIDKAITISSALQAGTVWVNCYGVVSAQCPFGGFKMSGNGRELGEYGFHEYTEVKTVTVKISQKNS
LMNA splice mod = modulators of lamin A splicing | Potency, µM (doses to about 46.1 µM), inactives show at the highest dose ratio change, negative = inhibition, most hits filed as inhibitors | hit rate 0.01% among 200,000 | HeLa LMNA splicing GFP/RFP minigene ratio, 48 h; active = well fitted inhibition curve with a large enough effect in the signal ratio, with a control signal flat, not every such curve was filed as active; inconclusive = small, poorly fitted or top-dose-only effect, or effect the other way, or a change in a side signal; the % refers to the signal ratio; note: % is set by controls: 0 for no effect and ±100 for the full control effect
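S3 HeLa cells stably expressing lamin A-EGFP splicing minigene plus DsRed2, 600 cells/well, 48 h compound exposure at 37C. Laser-scanning cytometry; analysed as GFP (500-530 nm)/RFP (575-640 nm) total intensity ratio; 0.5% DMSO vehicle.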
HTT ATP protect = cytoprotection in Huntington HTT-Q103 PC12 cell model; Potency, µM (top dose mostly 56.4 µM), for inactives: cytoprotection (ATP increase), most hits filed as activators; hit rate 0.14% among 230,000; PC12 HTT-Q103 induced, cytoprotection, ATP luminescence, 40 h; AID 1471; note: % of control where 0% means no effect; nearly all actives have a fitted effect of over 45% in size
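Rat PC12, Q103 Htt exon1-GFP fusion, ecdysone promoter; tebufenozide inducer 100 nM final; compound titration; qHTS, 1500 cells/well; ATPlite luminescent read.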
HPGD inh = inhibitors of human 15-hydroxyprostaglandin dehydrogenase (HPGD). hit rate 4.3% among 150,000. Potency, µM, for inactives: at the highest dose activity change, negative = inhibition, usual class: inhibitors. purified HPGD, NADH fluorescence kinetic, PGE2 substrate. P15428; active = well fitted inhibition curve with a large enough effect, not every such curve was filed as active; inconclusive = small, poorly fitted or top-dose-only effect, or another doubt; inactive = no such curve, though single readings can be large or run the other way; note: % is set by controls: 0 for no effect and ±100 for the full control effect
Target sequence (P15428 whole entry, looked up): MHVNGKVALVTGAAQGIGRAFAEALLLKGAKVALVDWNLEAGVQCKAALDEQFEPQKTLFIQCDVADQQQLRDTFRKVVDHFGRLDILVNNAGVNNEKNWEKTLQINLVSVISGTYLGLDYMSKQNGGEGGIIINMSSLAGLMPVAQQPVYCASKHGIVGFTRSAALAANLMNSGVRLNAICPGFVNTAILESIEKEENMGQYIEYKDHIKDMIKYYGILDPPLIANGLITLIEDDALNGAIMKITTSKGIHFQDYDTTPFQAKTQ
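20 nM HPGD preincubated 15 min at room temperature with compound in 50 mM Tris-HCl pH 8, 0.01% Tween 20. Started with 1 mM NAD+ and 30 uM prostaglandin E2; NADH fluorescence (360/450 nm) read 5 times over 30-s intervals, last minus first.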
HTT aggregate = inhibitors of mutant huntingtin aggregate formation in PC12 cells; PC12 HttQ103-GFP aggregates, Acumen cytometry, 40 h; Potency, µM (top dose mostly 46.1 µM), for the others: at the top dose activity change, negative = inhibition, hits mostly inhibitors; hit rate 1.1% among 220,000; note: % is set by controls: 0 for no effect and ±100 for the full control effect; nearly all actives have a fitted effect of over 60% in size
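Read-out: GFP aggregate count by laser scanning cytometer (488 nm excitation, 500-530 nm emission, 1–25 µm objects >6 SD above background). Cells: PC12, inducible HTTex1-Q103-GFP, 100 nM tebufenozide; compounds titrated.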
KinaseGlo FLuc = blocks Kinase-Glo luciferase, a counter-screen artifact; Q27757; Kinase-Glo luciferase, ATP luminescence, 8 min; Potency, µM (top dose mostly 38.3 µM), without a hit: at the highest dose activity change, negative = inhibition, usual class: inhibitors; hit rate 0.28% among 200,000; AID 1379; note: % is set by controls: 0 for no effect and ±100 for the full control effect; nearly all actives have a fitted effect of over 60% in size
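Compound is pinned into ATP-containing buffer (10 uM ATP, imidazole pH 7.2, 7 mM MgCl2). Kinase-Glo luciferase reagent is then added. Light output is recorded following an 8-min room-temperature incubation.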
Numbers without * were called inactive; u = inconclusive; x = no result given; [ ] = another dose, or the depositor's remark. Unless noted, calls come from the whole dose curve; as a rule, active = well fitted curve in the direction sought with a large enough effect; inconclusive = small, poorly fitted or top-dose-only effect, or another doubt; inactive = no such curve, though single readings can be large; an effect the other way counts as inactive or inconclusive. Potency is the fitted concentration of half-maximal effect.

SMILES | ALDH1A1 block | LMNA splice mod | HTT ATP protect | HPGD inh | HTT aggregate | KinaseGlo FLuc
COC(=O)c1c(NC(=O)C2CCCO2)sc2c1CCC2 (configuration not stated) | 14.1µM* | 15.8% | 6.2% | -24.3% | -16.9% | -2.3%
COC(=O)c1sc(Nc2ccccc2)nc1C | -3.6% | 10.1% | 0.8% | 22.4µM* | -2.1% | -6.2%
CC12CC(NC(=O)N1c1cccc(C(=O)N3CCN(c4ccccc4F)CC3)c1)c1ccccc1O2 (configuration not stated) | -2.1% | 0.9% | 33.5% | -11.2% | -4.5%[9.22 µM] | 5.0%
CCOC(=O)CCSc1n[nH]c(=S)s1 | 1.78µM* | x | 2.4%[10 µM] | x | 3.1%[9.22 µM] | x
CCCCCC(CC(=O)O)C(=O)O (configuration not stated) | -2.6% | x | u | 1.0% | x | 0.9%
Cc1cc2c(Nc3ccccc3)ncnc2s1 | 1.9% | 2.3%[46 µM] | -42.0%[1.9 µM] | x | -11.7%[9.22 µM] | -3.4%
Cc1ccc(S(=O)(=O)Nc2cc(Cl)c(O)cc2C)cc1 | u | u | -12.9% | -0.2% | u | -4.3%
CCN(CC)c1ccc2c(Cl)c(Br)c(=O)oc2c1 | 3.16µM* | u | u | -18.2% | u | -3.1%
CCOC(=O)C1C(c2ccccc2)NC(=S)NC1(C)O (configuration not stated) | u | 20.2%[9.22 µM] | 22.1% | x | -12.4% | 1.8%
O=C(Nc1cc(-c2ccccc2)[nH]n1)c1ccc(Cl)cc1 | -7.7% | x | 6.3%[10 µM] | x | -7.8%[9.22 µM] | x
CC(C)(C)OC(=O)NCCCC[C@@H](C(=O)N1CCN(C(=O)OC(C)(C)C)CC1)n1cc(C(CO)NC(=O)OC(C)(C)C)nn1 (some centres not stated) | 0.4% | x | 19.8%[10 µM] | x | 1.2%[9.22 µM] | x
S=c1[nH]nc(C2CCCCC2)n1/N=C/c1ccccn1 | 3.55µM* | x | -17.0%[10 µM] | x | -8.9%[9.22 µM] | -0.4%
CC1=NN(c2ccccc2)C(=O)C1/C=C1\NC(=S)NC1=O (configuration not stated) | 12.6µM* | x | -133.7% | x | 11.1% | 3.7%
CC1CN(S(=O)(=O)c2cccc3cnccc23)CCN1 (configuration not stated) | 7.3% | u | x | -10.2% | x | -0.5%
N#Cc1cccc(-n2nnnc2-c2ccccn2)c1 | u | 3.3% | 2.5%[10 µM] | x | 11.2µM* | x
CN(C)c1ccc(/C=N/NC(=O)C2COc3ccccc3O2)o1 (configuration not stated) | 22.4µM* | 1.1% | x | -10.7% | 32.4% | -0.3%
COCCOC(=O)c1c(C)n(C)c2ccc(OC(=O)c3ccco3)cc12 | -1.6% | 4.5% | 3.6%[10 µM] | -6.3% | 9.1% | -3.9%
O=C(CSc1nccn1-c1cccc(Cl)c1)NO | 1.6% | x | 18.4% | x | 7.8% | 10.0%
CCOC(=O)c1c(CC(C)C)csc1NC(=O)C(C)C | -6.2% | 24.6% | -13.3% | 1.4% | -9.9% | -4.0%
CN(C)c1ccc(/C=C2\CCC/C(=C\c3ccccc3)C2=O)cc1 | 12.6µM* | u | 16.5%[10 µM] | -10.7% | 19.4% | -1.9%
Cc1cc(C)nc(NC=C2C(=O)OC(C)(C)OC2=O)n1 | 3.98µM* | x | 0.7%[10 µM] | x | -4.1%[9.22 µM] | x
Cc1ccc2c(c1)-c1ncc(C(=O)c3cc(Br)ccc3O)cc1CO2 | -15.6% | -22.9%[9.22 µM] | -96.4% | x | 19.0%[9.22 µM] | 0.9%
CCOC(=O)c1sc(Nc2ccccc2)nc1C | -11.0% | 31.4% | -17.9% | u | -15.7% | -3.0%
Cc1cc(NC(=O)CSc2ncnc3sccc23)no1 | -1.1% | 9.9%[46 µM] | -19.1%[10 µM] | x | -13.1% | -0.2%
O=C1NCCC/C1=N\Nc1ccc(Br)cc1 | x | x | 2.0%[10 µM] | x | 6.0%[9.22 µM] | x
SMILES | ALDH1A1 block | LMNA splice mod | HTT ATP protect | HPGD inh | HTT aggregate | KinaseGlo FLuc
Cc1cc(C(=O)NCCc2ccc(Cl)cc2)no1 | 4.5% | u | -13.7% | x | 16.7% | 3.0%
O=C(CN1CCN(c2ccc(O)cc2)CC1)NC(c1ccccc1)c1ccccc1 | 12.6µM* | -6.5% | -19.0%[10 µM] | u | 9.4% | -4.5%
CS(=O)(=O)N1CC(C(=O)NN)Oc2ccc(Cl)cc21 (configuration not stated) | u | 0.4% | -0.5% | -1.1% | -1.9% | -2.0%
COc1ccccc1-n1c(CNC(=O)c2ccc(S(=O)(=O)N3CCOCC3)cc2)n[nH]c1=S | u | 7.4% | -4.3% | u | 8.0%[9.22 µM] | 2.3%
CCOP(=O)(O)c1ccccc1OCCOCCOc1ccccc1P(=O)(O)OCC | 3.98µM* | 7.6% | 11.1%[10 µM] | 1.9% | 7.5% | -1.6%
O=C(CCSCc1cccc(Cl)c1)NCCC1=CCCCC1 | -9.4% | 2.2% | 11.9%[10 µM] | u | -18.5% | 1.6%
CCn1c(SCC(=O)N2CCCCC2)nc(O)cc1=O | 0.8% | 12.5% | 29.1% | 0.282µM* | 9.7% | 3.8%
O=S(=O)(NCc1cccs1)c1cccc(S(=O)(=O)N2CCCCC2)c1 | 8.91µM* | u | 4.7%[10 µM] | -16.4% | -14.1% | 1.0%
COc1ccc(Nc2nc(C)cc(C)c2C#N)cc1OC | -3.5% | -1.2% | -4.0% | -4.5% | -8.3% | 13.9%
CCc1ccc(CCC(=O)Nc2nccs2)o1 | 17.8µM* | 5.3% | -8.4% | -27.8% | 1.6% | -0.7%
Cc1[nH]n(C(N)=S)c(=O)c1N=Nc1ccc(S(=O)(=O)N2CCCCCC2)cc1 | 11.2µM* | 8.0% | -1.4% | 15.8µM* | -13.4% | -6.8%
COCCOC(=O)C1=C(C)NC(=O)NC1c1cccs1 (configuration not stated) | 3.8% | 18.9% | -31.7% | -12.6% | -6.2% | 0.4%
COc1cc2c(cc1OC)C(c1ccc(-c3ccc(Cl)cc3Cl)o1)=NCC2 | 1.4% | u | -103.5% | -4.2% | 14.1µM* | -1.6%
COc1cccc(CC2(CO)CCCN(Cc3[nH]c4ccc(C)cc4c3C)C2)c1 (configuration not stated) | 22.4µM* | x | -44.5% | x | -3.0% | x
Oc1ccccc1NCC(O)Cn1ccc2ccccc21 (configuration not stated) | 14.1µM* | 9.5% | -17.3% | x | 22.5% | x
O=C(Nc1ccncc1)c1ccc2c(c1)C(=O)N(CC1CCCO1)C2=O (configuration not stated) | 5.62µM* | 15.7% | x | -16.9% | 15.0% | 2.7%
O=C(CCl)Nc1cc2[nH]c(=O)[nH]c2cc1Br | 2µM* | u | -139.7% | x | u | 0.5%
